Drawing on ChEMBL document CHEMBL1961873, “Compounds: GSK PKIS; Assays: Nanosyn kinase panel” (2012), this text covers inhibition for 33 compounds.

As usually defined, the inhibition is the drop in the measured response relative to a control, in per cent.

In the first assay the target is Fibroblast growth factor receptor 1 (Homo sapiens) (UniProt P11362). The following applies: at 1 µM.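 Further: values are the mean percent inhibition of FGFR1 across replicate measurements.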
Fibroblast growth factor receptor 1 (Homo sapiens), sequence (P11362 22-822 limits assumed): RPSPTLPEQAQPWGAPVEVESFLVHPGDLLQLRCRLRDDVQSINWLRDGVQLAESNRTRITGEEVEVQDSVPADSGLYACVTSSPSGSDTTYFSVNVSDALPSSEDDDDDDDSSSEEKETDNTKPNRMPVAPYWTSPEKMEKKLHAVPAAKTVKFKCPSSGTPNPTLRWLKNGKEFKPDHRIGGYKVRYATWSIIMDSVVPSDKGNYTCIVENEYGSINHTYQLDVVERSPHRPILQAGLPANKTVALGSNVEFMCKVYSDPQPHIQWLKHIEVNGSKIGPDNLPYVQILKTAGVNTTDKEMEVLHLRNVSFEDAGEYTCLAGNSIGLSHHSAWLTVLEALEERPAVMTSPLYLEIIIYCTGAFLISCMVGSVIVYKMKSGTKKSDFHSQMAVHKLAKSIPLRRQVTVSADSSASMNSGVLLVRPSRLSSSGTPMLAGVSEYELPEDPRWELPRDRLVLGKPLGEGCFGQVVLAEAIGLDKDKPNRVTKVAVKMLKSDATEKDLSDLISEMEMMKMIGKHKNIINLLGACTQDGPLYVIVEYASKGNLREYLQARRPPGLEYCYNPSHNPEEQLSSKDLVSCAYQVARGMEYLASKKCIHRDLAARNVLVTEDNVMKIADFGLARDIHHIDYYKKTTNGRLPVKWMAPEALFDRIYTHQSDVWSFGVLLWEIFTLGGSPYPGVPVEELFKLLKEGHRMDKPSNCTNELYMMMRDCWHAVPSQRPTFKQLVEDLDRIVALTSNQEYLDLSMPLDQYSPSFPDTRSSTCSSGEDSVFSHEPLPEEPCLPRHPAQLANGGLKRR
As to `CS(=O)(=O)CCN(CC#N)Cc1ccc(-c2ccc3ncnc(Nc4ccc(OCc5cccc(F)c5)c(Cl)c4)c3c2)o1`, the inhibition is -4.3%.

As for `CC(=O)Nc1cccc(C#Cc2cncnc2Nc2ccc(OCc3cccc(F)c3)c(Cl)c2)n1`, the inhibition is -5.8%.

Turning to `COc1ccccc1Nc1ncc(-c2ccccc2)o1`, the inhibition is 5.99%.

In the case of `NS(=O)(=O)c1cccc(-c2ccc3c(NC(=O)C4CC4)n[nH]c3c2)c1`, the inhibition is -2.92%.

Take `Cc1nnc(-c2ccc(C)c(-c3ccc(C(=O)Nc4cccc(C#N)c4)cc3)c2)o1`: the inhibition is 1.5%.

For the compound `COc1ccc(-c2nn3ncccc3c2-c2ccnc(Nc3ccc(Cl)c(C(F)(F)F)c3)n2)cc1`, the inhibition was -2.37%.

Regarding `O=C1NC(=O)C(c2ccc(Cl)cc2)=C1Nc1ccc(Cl)c(C(=O)O)c1`, the inhibition came to 2.2%.

Turning to `COC(=O)Nc1nc2cc(Oc3cccc(NC(=O)Nc4cc(C(F)(F)F)ccc4F)c3)ccc2[nH]1`, the inhibition worked out at 0%.

As for `O=C1NC(=O)C(c2cccc(Cl)c2)=C1Nc1ccc(O)c(Cl)c1`, the inhibition was 6.97%.

Consider `CCCN1CCC=C(c2ccc(Nc3nc(Nc4ccccc4C(N)=O)c4cc[nH]c4n3)c(C)c2)C1`, for which the inhibition turned out to be 7.09%.

In the case of `Nc1nc(-c2ccc3c(c2)C(=Cc2cc(Br)c(O)c(Br)c2)C(=O)N3)cs1`, the inhibition is -1.36%.

In the case of `O=C1NC(=O)C(c2ccccc2Cl)=C1Nc1cccc(O)c1`, the inhibition came to 7.05%.

`CCc1cccc(NC(=O)Nc2ccc(Oc3ccc4nc(NC(=O)OC)[nH]c4c3)cc2)c1`: the inhibition came out at 3.26%.

Turning to `CC1=C(C(=O)Nc2ccc3[nH]ncc3c2)C(c2ccc3ccccc3c2)CC(=O)N1` (stereo unspecified), the inhibition stood at 13.2%.

As for `CS(=O)(=O)Nc1ccc(N/C=C2\C(=O)Nc3ccccc32)cc1`, the inhibition amounted to 5.82%.

As to `COc1cc2c(cc1Nc1nc(N3CCc4ccccc43)c3cc[nH]c3n1)N(C(=O)CN(C)C)CC2`, the inhibition was -1.36%.

With `CCN1CCC(CC(=O)Nc2n[nH]c3nc(-c4cccs4)c(Br)cc23)CC1`, the inhibition is -1.95%.

Turning to `NCc1ccc(-c2nc(-c3ccc(Cl)c(O)c3)c(-c3ccncc3)[nH]2)cc1`, the inhibition came out at 1.38%.

Turning to `COC(=O)Nc1nc2cc(Oc3ccc(NC(=O)Nc4cccc(C(=O)O)c4)cc3)ccc2[nH]1`, the inhibition was -2.27%.

As for `O=C(Nc1n[nH]c2nc(-c3ccco3)c(Br)cc12)C1CC1`, the inhibition turned out to be 5.28%.

As to `CCn1c(-c2nonc2N)nc2cnc(Oc3cccc(NC(=O)c4ccc(OCCN5CCOCC5)cc4)c3)cc21`, the inhibition worked out at 5.99%.

On to `COc1cccc(-n2ncc3c(N/N=C/c4cccc(F)c4)ncnc32)c1`, for which the inhibition was -3.18%.

`Nc1ncnc2occ(-c3ccc(NC(=O)Nc4cccc(C(F)(F)F)c4)cc3)c12`: the inhibition amounted to 38.2%.

As to `CCn1c(-c2nonc2N)nc2cncc(C(=O)N3CC[C@H](N)C3)c21`, the inhibition was 1.87%.

As for `COc1cc2ncn(-c3cc(O[C@@H](C)c4ccccc4Cl)c(C(N)=O)s3)c2cc1OC`, the inhibition worked out at 17.2%.

Regarding `CCCN1CCC(Oc2cc(Nc3nc(Nc4cccc(F)c4C(N)=O)c4cc[nH]c4n3)c(OC)cc2Cl)CC1`, the inhibition worked out at 3.54%.

For the compound `[O-][S+]1CCN(Cc2ccc(-c3ccc4ncnc(Nc5ccc(OCc6ccccc6)c(F)c5)c4c3)o2)CC1`, the inhibition was -2.34%.

On to `Cc1ccc(C(=O)NC2CCCCC2)cc1-c1ccc(C(=O)NCC2CC2)cc1`, for which the inhibition worked out at 5.66%.

For `CNC(=O)c1cncc(/C=C/c2c(Cl)cccc2Cl)c1`, the inhibition is -1.56%.

For the compound `CN(C)c1cc2c(Nc3ccc4nc(Cc5ccccc5)[nH]c4c3)ncnc2cn1`, the inhibition was 15.2%.

With `CCn1c(-c2nonc2N)nc2ccncc21`, the inhibition is -1.46%.

In the case of `Fc1cccc(COc2ccc(Nc3ncnc4sc(-c5cccs5)cc34)cc2Cl)c1`, the inhibition stood at 5.02%.

`Cc1ccc(NC(=O)c2ccnc(N3CCCC3)c2)cc1-c1ccc(C(=O)NCC2CC2)cc1`: the inhibition stood at 2.19%.

The target of a further assay is Fibroblast growth factor receptor 2 (Homo sapiens) (UniProt P21802). The settings on record: at 0.1 µM.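 Further: values are mean percent inhibition of FGFR2 kinase, measured within the GSK Published Kinase Inhibitor Set (PKIS) screening panel.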
Fibroblast growth factor receptor 2 (Homo sapiens), sequence (P21802 22-821 limits assumed): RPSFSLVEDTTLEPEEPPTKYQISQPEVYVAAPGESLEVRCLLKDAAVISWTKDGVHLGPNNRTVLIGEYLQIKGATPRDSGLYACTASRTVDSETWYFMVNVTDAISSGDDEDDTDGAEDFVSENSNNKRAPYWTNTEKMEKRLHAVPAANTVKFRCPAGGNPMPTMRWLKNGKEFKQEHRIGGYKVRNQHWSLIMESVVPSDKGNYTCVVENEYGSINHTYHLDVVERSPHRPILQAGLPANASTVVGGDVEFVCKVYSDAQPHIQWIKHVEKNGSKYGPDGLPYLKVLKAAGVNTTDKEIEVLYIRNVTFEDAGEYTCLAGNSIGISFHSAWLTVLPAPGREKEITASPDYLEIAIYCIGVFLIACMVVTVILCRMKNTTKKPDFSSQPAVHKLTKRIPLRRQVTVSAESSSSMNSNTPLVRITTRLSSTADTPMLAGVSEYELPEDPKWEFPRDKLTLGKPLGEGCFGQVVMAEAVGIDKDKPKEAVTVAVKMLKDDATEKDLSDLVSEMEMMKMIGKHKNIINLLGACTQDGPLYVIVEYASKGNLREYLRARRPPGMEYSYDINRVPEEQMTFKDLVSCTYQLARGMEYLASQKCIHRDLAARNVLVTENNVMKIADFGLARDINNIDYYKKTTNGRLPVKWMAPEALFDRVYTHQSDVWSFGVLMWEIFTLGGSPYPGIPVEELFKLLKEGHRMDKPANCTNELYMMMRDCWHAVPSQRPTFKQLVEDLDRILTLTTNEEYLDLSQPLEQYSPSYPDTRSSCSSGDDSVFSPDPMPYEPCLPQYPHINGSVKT
In the case of `CS(=O)(=O)CCN(CC#N)Cc1ccc(-c2ccc3ncnc(Nc4ccc(OCc5cccc(F)c5)c(Cl)c4)c3c2)o1`, the inhibition was -1.21%.

Regarding `CC(=O)Nc1cccc(C#Cc2cncnc2Nc2ccc(OCc3cccc(F)c3)c(Cl)c2)n1`, the inhibition is -4.24%.

Take `COc1ccccc1Nc1ncc(-c2ccccc2)o1`: the inhibition is 6.35%.

Regarding `NS(=O)(=O)c1cccc(-c2ccc3c(NC(=O)C4CC4)n[nH]c3c2)c1`, the inhibition was -1.77%.

Take `Cc1nnc(-c2ccc(C)c(-c3ccc(C(=O)Nc4cccc(C#N)c4)cc3)c2)o1`: the inhibition amounted to 1.7%.

Consider `COc1ccc(-c2nn3ncccc3c2-c2ccnc(Nc3ccc(Cl)c(C(F)(F)F)c3)n2)cc1`, for which the inhibition came out at 1.72%.

On to `O=C1NC(=O)C(c2ccc(Cl)cc2)=C1Nc1ccc(Cl)c(C(=O)O)c1`, for which the inhibition was -2.69%.

As to `COC(=O)Nc1nc2cc(Oc3cccc(NC(=O)Nc4cc(C(F)(F)F)ccc4F)c3)ccc2[nH]1`, the inhibition was -1.71%.

On to `O=C1NC(=O)C(c2cccc(Cl)c2)=C1Nc1ccc(O)c(Cl)c1`, for which the inhibition turned out to be 3.82%.

For `CCCN1CCC=C(c2ccc(Nc3nc(Nc4ccccc4C(N)=O)c4cc[nH]c4n3)c(C)c2)C1`, the inhibition is 6.37%.

For `Nc1nc(-c2ccc3c(c2)C(=Cc2cc(Br)c(O)c(Br)c2)C(=O)N3)cs1`, the inhibition was -1.12%.

In the case of `O=C1NC(=O)C(c2ccccc2Cl)=C1Nc1cccc(O)c1`, the inhibition turned out to be 3.39%.

`CCc1cccc(NC(=O)Nc2ccc(Oc3ccc4nc(NC(=O)OC)[nH]c4c3)cc2)c1`: the inhibition was 3.25%.

For `CC1=C(C(=O)Nc2ccc3[nH]ncc3c2)C(c2ccc3ccccc3c2)CC(=O)N1` (stereo unspecified), the inhibition turned out to be 5.6%.

For the compound `CS(=O)(=O)Nc1ccc(N/C=C2\C(=O)Nc3ccccc32)cc1`, the inhibition is 1.04%.

As to `COc1cc2c(cc1Nc1nc(N3CCc4ccccc43)c3cc[nH]c3n1)N(C(=O)CN(C)C)CC2`, the inhibition came to 0.56%.

On to `CCN1CCC(CC(=O)Nc2n[nH]c3nc(-c4cccs4)c(Br)cc23)CC1`, for which the inhibition was -4.3%.

`NCc1ccc(-c2nc(-c3ccc(Cl)c(O)c3)c(-c3ccncc3)[nH]2)cc1`: the inhibition is -0.38%.

`COC(=O)Nc1nc2cc(Oc3ccc(NC(=O)Nc4cccc(C(=O)O)c4)cc3)ccc2[nH]1`: the inhibition was -3.37%.

Take `O=C(Nc1n[nH]c2nc(-c3ccco3)c(Br)cc12)C1CC1`: the inhibition is 2.01%.

As to `CCn1c(-c2nonc2N)nc2cnc(Oc3cccc(NC(=O)c4ccc(OCCN5CCOCC5)cc4)c3)cc21`, the inhibition was determined as 4.83%.

With `COc1cccc(-n2ncc3c(N/N=C/c4cccc(F)c4)ncnc32)c1`, the inhibition was -3.24%.

Take `Nc1ncnc2occ(-c3ccc(NC(=O)Nc4cccc(C(F)(F)F)c4)cc3)c12`: the inhibition was 15.8%.

In the case of `CCn1c(-c2nonc2N)nc2cncc(C(=O)N3CC[C@H](N)C3)c21`, the inhibition is 2.48%.

With `COc1cc2ncn(-c3cc(O[C@@H](C)c4ccccc4Cl)c(C(N)=O)s3)c2cc1OC`, the inhibition was 7.05%.

In the case of `CCCN1CCC(Oc2cc(Nc3nc(Nc4cccc(F)c4C(N)=O)c4cc[nH]c4n3)c(OC)cc2Cl)CC1`, the inhibition was -2.81%.

For `[O-][S+]1CCN(Cc2ccc(-c3ccc4ncnc(Nc5ccc(OCc6ccccc6)c(F)c5)c4c3)o2)CC1`, the inhibition is 1.34%.

For the compound `Cc1ccc(C(=O)NC2CCCCC2)cc1-c1ccc(C(=O)NCC2CC2)cc1`, the inhibition worked out at 2.75%.

Regarding `CNC(=O)c1cncc(/C=C/c2c(Cl)cccc2Cl)c1`, the inhibition amounted to 3.82%.

For `CN(C)c1cc2c(Nc3ccc4nc(Cc5ccccc5)[nH]c4c3)ncnc2cn1`, the inhibition worked out at 5.58%.

For the compound `CCn1c(-c2nonc2N)nc2ccncc21`, the inhibition was -0.14%.

Consider `Fc1cccc(COc2ccc(Nc3ncnc4sc(-c5cccs5)cc34)cc2Cl)c1`, for which the inhibition amounted to 2.92%.

For the compound `Cc1ccc(NC(=O)c2ccnc(N3CCCC3)c2)cc1-c1ccc(C(=O)NCC2CC2)cc1`, the inhibition was found to be 1.81%.
